Experimental data taken from ChEMBL document CHEMBL3988442, “University of Dundee, Small-Polar-MMV Screening Library” (2021).
In all, about 69,000 compounds went through this assay and about 50 (0.07%) showed an effect of 50% or more. This excerpt belongs to a sample that is enriched for strong results.

The compounds below were run against Lysine--tRNA ligase (Plasmodium falciparum (isolate 3D7)) (UniProt Q8IDJ8) (assay: Pf-KRS-1 (Lysyl-RNA Synthetase-1, KRS-1, cytosolic KRS) from Plasmodium falciparum. Inhibitor assay, 384 well plate, luminescence read.). Details: 30 µM.
Assay type: functional
Design: scale not given: in the data most compounds retested in dose-response had high values

Sequence of Lysine--tRNA ligase (Plasmodium falciparum (isolate 3D7)) (Q8IDJ8 1-583): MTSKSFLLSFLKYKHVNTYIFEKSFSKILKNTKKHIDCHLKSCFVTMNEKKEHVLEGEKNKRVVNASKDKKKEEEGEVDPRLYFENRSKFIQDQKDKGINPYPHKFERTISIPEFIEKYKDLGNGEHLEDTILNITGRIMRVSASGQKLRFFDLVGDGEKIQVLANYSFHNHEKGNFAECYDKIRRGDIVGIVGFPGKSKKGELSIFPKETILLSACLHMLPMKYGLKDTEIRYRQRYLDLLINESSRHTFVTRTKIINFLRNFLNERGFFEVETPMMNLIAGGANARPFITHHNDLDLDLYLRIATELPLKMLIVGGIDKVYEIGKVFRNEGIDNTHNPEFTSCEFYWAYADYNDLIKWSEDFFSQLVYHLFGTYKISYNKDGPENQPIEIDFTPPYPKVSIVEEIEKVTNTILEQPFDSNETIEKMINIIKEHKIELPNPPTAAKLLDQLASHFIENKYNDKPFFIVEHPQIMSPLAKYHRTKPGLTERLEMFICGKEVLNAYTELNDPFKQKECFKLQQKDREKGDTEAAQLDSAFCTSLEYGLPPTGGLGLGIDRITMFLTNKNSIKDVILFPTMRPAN

| Compound | Percent Effect |
| --- | --- |
| CCCn1cc(NC(=O)c2cccnc2O)ccc1=O | 10.4% |
| Cc1ncsc1CN1C[C@H](C(=O)N2CCCO2)[C@@H]2CCO[C@@H]2C1 | 0.217% |
| O=C1C[C@H]2[C@@H](CCN2C(=O)Cc2cccs2)N1Cc1ccncc1 | 3.5% |
| CCCN(C(=O)COC)c1nc2c(s1)CCc1c-2cnn1C | 74.8% |
| O=c1c(CN2CCCCC2)coc2ccc(Cl)cc12 | 62.1% |
| Cn1cc(NC(=O)CCc2ccsc2)ccc1=O | 7.87% |
| O=C1CC(c2ccccc2C(F)(F)F)c2sc(N3CCOCC3)nc2N1 (configuration not stated) | 82.6% |
| CCCn1cc(NC(=O)c2ccc(NC(=O)NC3CC3)cc2)ccc1=O | 3.05% |
| COC(=O)c1ccc2ccn(CC3CCCCO3)c(=O)c2c1 (configuration not stated) | 78.6% |
| CC/C=C(\C)CN1CCC(CNC(=O)c2c[nH]c(=O)c(Cl)c2)C1 (configuration not stated) | -1.78% |
| Cc1noc(C)c1CN1CCO[C@H]2CN(CC3CC3)C[C@H]21 | 2.54% |
| Cn1nc2c(cc1=O)CN(CC1CCCCO1)CC2 (configuration not stated) | 50.5% |
| Cc1noc(C)c1CN1CC[C@H]2[C@H]1CCN2CC1CCOCC1 | 59% |
| CCCN(C(=O)c1cnc(C)cn1)c1nc2c(s1)CCc1c-2cnn1C | 40.4% |
| Cn1cc(NC(=O)N2CCC2c2ccccc2)ccc1=O (configuration not stated) | 20.1% |
| CCCn1cc(NC(=O)c2ccc(N(C)CC)cc2)ccc1=O | 6.21% |
| COc1cccc(C2CC(=O)Nc3nc(N4CCCCC4)sc32)c1OC (configuration not stated) | 84.4% |
| Cn1cc(NC(=O)N2CCC(c3ccccc3)CC2)ccc1=O | 45.4% |
| O=C(c1ccc[nH]1)N1C[C@H](OCc2ccccn2)[C@H]2COC[C@H]21 | -1.37% |
| Cc1cccc(CN2C[C@H](NS(C)(=O)=O)[C@@H]3OCCC[C@@H]32)n1 | 0.332% |
| COc1ccc(C2CC(=O)Nc3nc(N4CCOCC4)sc32)cc1 (configuration not stated) | 82.2% |
| CCCN(C(=O)c1cccnc1)c1nc2c(s1)CCc1c-2cnn1C | 44% |
| Cn1nc2c(cc1=O)CN(Cc1nc(-c3ccco3)no1)CC2 | 5.02% |

| Compound | Percent Effect |
| --- | --- |
| c1ccc(CO[C@@H]2CN(Cc3ccoc3)[C@@H]3COC[C@@H]32)nc1 | -0.514% |
| N#Cc1cc2c(=O)n(CC(O)C(F)(F)F)ccc2[nH]c1=O (configuration not stated) | 27.3% |
| CNc1nc2c(s1)C(c1ccc(F)cc1Cl)CC(=O)N2 (configuration not stated) | 82% |
| CN(C)C(=O)N1C[C@@H]2CC[C@H](C1)N(Cc1nnc(C3CC3)o1)C2 | 1.65% |
| COCc1nc2cc(NCc3csc(C)n3)ccc2o1 | 10.7% |
| CNc1nc2c(s1)C(c1cccc(Cl)c1Cl)CC(=O)N2 (configuration not stated) | 29.5% |
| CCCn1cc(NC(=O)c2ccc(S(=O)(=O)CC)cc2)ccc1=O | 78.9% |
| OC1CN(c2nc3c(C(F)(F)F)cccc3s2)C1 | -2.21% |
| O=C(NCc1ccoc1)Nc1ccc(CN2CCOC2=O)cc1 | 2.38% |
| COC(=O)c1ccc2ccn(CC3CCCO3)c(=O)c2c1 (configuration not stated) | 12.9% |
| CC(C)CN1Cc2nc(N3CCCC3)ncc2C1=O | 6.16% |
| COCC(=O)N1C[C@H]2CCC[C@@]2(COC)C1 | 3.43% |
| COc1ccc(CC(=O)N2CC[C@@H]3CN(C)S(=O)(=O)[C@@H]3CC2)cc1 | 3.63% |
| O=C1CC[C@]2(CC[C@@H](NCc3ccc4c(c3)OCO4)CC2)N1 | -2.96% |
| CC(C)=CCN1C(=O)[C@H]2CC[C@@H]1CN(C(=O)CCc1n[nH]c(C)c1C)C2 | -4.7% |
| O=C(c1ccco1)N1CC[C@@H]2O[C@H](COCC3CCOCC3)CC[C@@H]21 | 0.363% |
| Cc1cc(CN2CCc3cncnc3C2)no1 | 8.95% |
| CCn1ncnc1C1CC(=O)NCc2nc(N3CCCC3)sc21 (configuration not stated) | 2.27% |
| Cn1nc2c(cc1=O)CN(Cc1nc(C(C)(C)C)no1)CC2 | 70.1% |
| CC(O)(CNc1ccc(Cl)c(C#N)n1)c1ccsc1 (configuration not stated) | 59% |
| CCc1ncc2c(n1)CN(CC1CCCCO1)CC2 (configuration not stated) | 17.1% |
| CC(C)c1ncc2c(n1)CN(CC1CCCCO1)CC2 (configuration not stated) | 2.58% |
| CC(C)CN1Cc2nc(N3CCC(O)CC3)ncc2C1=O | 4.55% |

| Compound | Percent Effect |
| --- | --- |
| COc1ncccc1C(=O)N1C[C@@H]2COC[C@]2(CN(C)C)C1 | -2.56% |
| O=c1[nH]c2c(c(=O)n1C1CCCCC1)CCC2Nc1ccccn1 (configuration not stated) | 28.1% |
| CNc1nc2c(s1)C(c1c(Cl)cccc1Cl)CC(=O)N2 (configuration not stated) | 35.2% |
| O=C1CC(c2ccccc2F)c2c(n3ccsc3nc2=O)N1 (configuration not stated) | 6.5% |
| COCCn1cc(NC(=O)NC(C)CCc2ccccc2)ccc1=O (configuration not stated) | 64.7% |
| CCn1nc2c(cc1=O)CN(CC1CCCCO1)CC2 (configuration not stated) | -3.92% |
| O=c1c(CN2CCOCC2)coc2ccc(Cl)cc12 | 28.3% |
| O=c1[nH]c2c(c(=O)n1C1CCCCC1)CCC2Nc1ccccc1 (configuration not stated) | 24.4% |
| COCCN1C(=O)[C@H]2CC[C@@H]1CN(S(=O)(=O)c1ccc(OC)cc1)C2 | 5.86% |
| CCCn1nc2c(cc1=O)CN(CC1CCCCO1)CC2 (configuration not stated) | 8.29% |
| N#Cc1cccc(C(=O)Nc2ccc([C@@H](O)[C@H]3COCC(=O)N3)cc2)c1 | 5.33% |
| COc1cccc(-c2n[nH]c3c2CN(C(=O)c2cc(C)n(C)n2)CC3)c1 | -1.18% |
| COc1cccc(CNCc2ccnc(N3CCOCC3)c2)c1OC | 5.86% |
| O=C(c1ccc(=O)[nH]n1)N1CCCC1C1CCCC1 (configuration not stated) | 9.62% |
| Cc1ccc(S(=O)(=O)N2C[C@@H]3CCN[C@@H]3C2)cc1 | 2.57% |
| Cc1ncc2c(n1)CN(CC1CCCCO1)CC2 (configuration not stated) | 76.2% |
| O=C(N1CCCC1)N1C[C@H]2CCC[C@@]2(COCc2ccccn2)C1 | 2.76% |
| COCC(=O)N1CC[C@H]2[C@H]1CCN2CC(C)C | 7.19% |
| Cc1ccoc1C(=O)N1CC[C@H]2OCC[C@@]2(COCc2ccncc2)C1 | 6.75% |
| COc1ccc(C2CC(=O)Nc3c2cnn3C)cc1 (configuration not stated) | -3.99% |
| Nc1nc2c(s1)C(c1c(F)cccc1Cl)CC(=O)N2 (configuration not stated) | 41.6% |
